Assay results: PubChem BioAssay
Unmarked numbers belong to inactive results. The list shows a part of the results. Calls of active or inactive are those of the source.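 Rule for the calls, unless noted: active = mean activation over triplicate exceeds the hit threshold set in the earlier primary screen (cut at about 20% in these data); inactive = the rest.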

Columns and labels:
[1] = target: Glutathione S-transferase omega-1 (Homo sapiens) (UniProt P78417); assay: recombinant GSTO1 blockers, retest – biochemical, fluorescence polarization, triplicate, counter-screen for RBBP9 inhibitor project, confirmation (AID 2176;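 active = inhibition above the primary screen's cutoff, its mean inhibition plus 3 SD, cut at about 35% in these data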;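 note: loss of polarization as inhibitors block binding of rhodamine sulfonate ester activity probe; 0% = GSTO1 with DMSO and 100% = wells lacking GSTO1 enzyme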); conditions: recombinant GSTO1, probe fluorescence polarization; at 5.96 µM; hits give high values
Glutathione S-transferase omega-1 (Homo sapiens), sequence (P78417 whole entry, looked up): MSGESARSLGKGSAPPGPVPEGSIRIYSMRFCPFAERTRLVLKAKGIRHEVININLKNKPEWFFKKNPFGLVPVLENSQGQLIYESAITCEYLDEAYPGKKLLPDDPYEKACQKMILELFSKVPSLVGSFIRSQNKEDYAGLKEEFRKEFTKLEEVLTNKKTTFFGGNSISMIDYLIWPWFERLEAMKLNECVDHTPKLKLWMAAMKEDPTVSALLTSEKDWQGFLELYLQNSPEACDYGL

[2] = target: Serine protease HTRA1 (Homo sapiens) (UniProt Q92743); assay: confirming inhibition of human HTRA1 – biochemical, fluorescence polarization, confirmation (AID 540248;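 active = mean inhibition over three repeats above a set limit taken from the earlier primary screen, cut at about 37% in these data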;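 note: 0% = HTRA1 with DMSO and 100% = wells lacking HTRA1; inhibitors block probe binding so polarization drops and inhibition rises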); conditions: recombinant HTRA1, FP-rhodamine activity-based probe, at 5.96 µM, hits give high values
[3] = target: (Lyso)-N-acylphosphatidylethanolamine lipase (Mus musculus) (UniProt Q8VD66); assay: mouse ABHD4 hydrolase blockers, triplicate – biochemical, fluorescence polarization, confirmation (AID 720658;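 active = mean inhibition across replicates above the hit cutoff set in the primary screen, cut at about 30% in these data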;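 note: 0% = wild-type ABHD4 with DMSO and 100% = catalytically dead S159A mutant with DMSO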); conditions: purified mABHD4, FP-Rh probe fluorescence polarization; at 8.92 µM; hits give high values
[4] = target: Oxytocin receptor (Homo sapiens) (UniProt P30559); assay: oxytocin receptor activation, retest of hits – fluorescence, CHO-OTR cells, triplicate, confirmation (AID 434963;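 active = mean activation above about 20% derived from the earlier single-dose screen, limit read from the data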;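 note: peak over minimum fluorescence ratio per well during a 100 second FLIPR read; 0% = DMSO alone and 100% = oxytocin high control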); conditions: Fluo-8 calcium fluorescence, agonist, at 3 µM, hits give high values
Oxytocin receptor (Homo sapiens), sequence (P30559 whole entry, looked up): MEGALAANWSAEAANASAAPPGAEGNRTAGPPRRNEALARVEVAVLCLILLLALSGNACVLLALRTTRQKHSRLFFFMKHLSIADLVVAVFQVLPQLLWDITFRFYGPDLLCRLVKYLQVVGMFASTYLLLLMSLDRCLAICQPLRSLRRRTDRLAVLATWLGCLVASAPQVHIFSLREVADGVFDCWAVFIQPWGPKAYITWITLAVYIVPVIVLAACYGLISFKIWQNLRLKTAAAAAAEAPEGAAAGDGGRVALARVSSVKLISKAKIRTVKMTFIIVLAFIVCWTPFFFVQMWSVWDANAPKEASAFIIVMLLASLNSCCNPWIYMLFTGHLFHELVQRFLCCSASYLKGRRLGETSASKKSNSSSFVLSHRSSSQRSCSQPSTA

[5] = target: Vasopressin V1a receptor (Homo sapiens) (UniProt P37288); assay: activators of vasopressin V1R in CHO cells – cell-based, triplicate, fluorescence, counter-screen for OXTR agonist project (AID 434991); conditions: Fluo-8 calcium fluorescence, at 3 µM, hits give high values;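 note: peak over basal fluorescence ratio within a 100 second read; 0% = DMSO alone and 100% = 3 nM vasopressin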
Vasopressin V1a receptor (Homo sapiens), sequence (P37288 whole entry, looked up): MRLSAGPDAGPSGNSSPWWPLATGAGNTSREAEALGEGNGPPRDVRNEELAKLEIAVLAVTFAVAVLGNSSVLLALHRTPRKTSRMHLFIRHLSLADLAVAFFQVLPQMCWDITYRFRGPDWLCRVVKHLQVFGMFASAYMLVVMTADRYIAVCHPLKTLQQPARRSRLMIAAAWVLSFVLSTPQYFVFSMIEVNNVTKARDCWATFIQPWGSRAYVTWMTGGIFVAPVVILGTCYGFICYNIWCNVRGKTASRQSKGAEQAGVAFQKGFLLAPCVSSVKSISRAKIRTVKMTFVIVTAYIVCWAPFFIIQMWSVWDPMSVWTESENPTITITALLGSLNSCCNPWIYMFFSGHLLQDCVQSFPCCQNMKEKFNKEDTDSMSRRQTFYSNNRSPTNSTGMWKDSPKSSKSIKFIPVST

[6] = StAR promoter reporter inhibitors, counter-screen for LRH-1 inverse agonist project, cell-based, luminescence, high throughput (AID 651611; in the data active = inhibition above about 28%); conditions: StAR promoter luciferase reporter counterscreen, at 3.6 µM, hits give high values
[7] = target: Nuclear receptor subfamily 5 group A member 2 (Homo sapiens) (UniProt O00482); assay: NR5A2 activity suppression in reporter cells – cell-based, luminescence, confirmation (AID 651613; in the data active = inhibition above about 42%;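 note: HEK293T cells co-transfected with LRH-1 and StAR promoter luciferase reporter; 0% = vehicle wells and 100% = parental cells lacking receptor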); conditions: cell-based LRH-1 luciferase reporter, inverse agonism; at 3.6 µM; hits give high values
[8] = target: Steroidogenic factor 1 (Homo sapiens) (UniProt Q13285); assay: inverse agonism at SF1 nuclear receptor – cell-based, luminescence, high throughput, counter-screen for LRH-1 inverse agonist project (AID 651614; in the data active = inhibition above about 44%;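 note: cells cotransfected with StAR promoter reporter and SF1 expression vector; 0% = vehicle on cells with receptor and 100% = vehicle on cells lacking receptor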); conditions: cell-based SF1 luciferase reporter, at 3.6 µM, hits give high values
[9] = compounds suppressing VP16-driven luciferase signal – cell-based, luminescence, high throughput, counter-screen for LRH-1 inverse agonist project (AID 651615; in the data active = inhibition above about 33%); conditions: Gal4-VP16 luciferase reporter cells, at 3.6 µM, hits give high values
[10] = tested on: transactivating tegument protein VP16 (Human herpesvirus 1); assay: compounds suppressing VP16-driven luciferase signal – cell-based, luminescence, single concentration, counter-screen for SRC2 inhibitor project (AID 652007; in the data active = inhibition above about 36%); conditions: cell-based VP16 transactivation luciferase reporter, at 8.9 µM, hits give high values
[11] = target: Nuclear receptor coactivator 2 (Homo sapiens) (UniProt Q15596); assay: inhibition of GAL4-SRC2 driven luciferase expression – cell-based, luminescence, HEK293, triplicate, confirmation (AID 652008;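 active = mean inhibition above 46.5%, the solvent-only control mean plus 3 SD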;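 note: 0% = DMSO-treated cells and 100% = Gossypol at 36 µM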); conditions: HEK293 GAL4-SRC2 luciferase reporter, at 8.9 µM, hits give high values
[12] = target: Lytic switch protein BZLF1 (Epstein-Barr virus (strain B95-8)) (UniProt P03206); assay: blockers of Zta-ZRE DNA complex – biochemical, fluorescence polarization, triplicate, confirmation (AID 2361;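 active = mean inhibition across triplicate runs above the hit threshold derived for the original primary screen, cut at about 33% in these data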;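 note: 0% = Zta with DMSO and 100% = wells lacking Zta protein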); conditions: Zta-ZRE DNA binding, at 11.1 µM, hits give high values
[13] = tested on: Epstein-Barr virus nuclear antigen 1 (EBNA-1), Human herpesvirus 4; assay: blockers of EBV EBNA-1 binding to DNA – biochemical, fluorescence polarization, counter-screen for ZTA inhibitor project (AID 2362; call rule not given here); conditions: EBNA-1 DNA binding, at 14.8 µM, hits give high values
[14] = target: Platelet-activating factor acetylhydrolase (Homo sapiens) (UniProt Q13093); assay: inhibition of plasma PAF acetylhydrolase – biochemical, fluorescence polarization, human, confirmation (AID 463230;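 active = mean inhibition of the triplicate above the hit cutoff set for the earlier primary screen, cut at about 25% in these data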;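 note: 0% = enzyme with DMSO and 100% = wells lacking pPAFAH enzyme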); conditions: recombinant pPAFAH, FP-Rh probe fluorescence polarization; at 3.39 µM; hits give high values
Platelet-activating factor acetylhydrolase (Homo sapiens), sequence (Q13093 whole entry, looked up): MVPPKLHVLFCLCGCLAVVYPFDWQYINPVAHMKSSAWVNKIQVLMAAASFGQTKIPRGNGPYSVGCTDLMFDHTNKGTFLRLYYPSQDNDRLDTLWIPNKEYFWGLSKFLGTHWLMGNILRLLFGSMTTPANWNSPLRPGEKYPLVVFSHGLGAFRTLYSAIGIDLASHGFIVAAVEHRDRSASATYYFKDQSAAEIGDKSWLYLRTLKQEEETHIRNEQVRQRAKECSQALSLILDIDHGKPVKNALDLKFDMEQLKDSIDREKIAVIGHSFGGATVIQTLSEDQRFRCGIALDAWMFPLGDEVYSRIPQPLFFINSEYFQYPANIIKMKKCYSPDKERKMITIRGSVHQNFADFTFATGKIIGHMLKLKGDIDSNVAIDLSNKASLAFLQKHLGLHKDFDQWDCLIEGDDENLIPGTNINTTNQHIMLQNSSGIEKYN

[15] = target: Photoreceptor-specific nuclear receptor (Homo sapiens) (UniProt Q9Y5X4); assay: corepressor-releasing ligands of human NR2E3 – biochemical, TR-FRET, confirmation (AID 2379; in the data active = activation above about 20%); conditions: cell-free NR2E3 corepressor release, 5 h, at 3.98 µM, hits give high values
Photoreceptor-specific nuclear receptor (Homo sapiens), sequence (Q9Y5X4 whole entry, looked up): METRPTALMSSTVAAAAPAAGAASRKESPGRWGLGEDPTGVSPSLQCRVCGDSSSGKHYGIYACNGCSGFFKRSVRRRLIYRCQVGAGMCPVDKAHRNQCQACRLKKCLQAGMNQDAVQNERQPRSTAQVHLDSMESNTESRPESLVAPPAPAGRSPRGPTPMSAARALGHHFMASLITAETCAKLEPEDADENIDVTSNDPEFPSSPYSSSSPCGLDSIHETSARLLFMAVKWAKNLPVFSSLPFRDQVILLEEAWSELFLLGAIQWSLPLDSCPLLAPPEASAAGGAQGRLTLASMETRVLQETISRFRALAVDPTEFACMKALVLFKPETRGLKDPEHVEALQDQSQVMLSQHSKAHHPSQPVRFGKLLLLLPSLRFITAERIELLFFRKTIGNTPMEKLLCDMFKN

[16] = target: Peroxisome proliferator-activated receptor gamma (Homo sapiens) + Nuclear receptor corepressor 2 (Homo sapiens) (UniProt P37231+Q9Y618); assay: agonists of PPARg-NCOR2 corepressor interaction, counter-screen for NR2E3 agonist project, biochemical, TR-FRET (AID 504787; in the data active = inhibition above about 20%;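 note: 0% = DMSO vehicle and 100% = wells without protein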); conditions: TR-FRET PPARg-NCOR2 coregulator interaction, at 3.98 µM, hits give high values
Peroxisome proliferator-activated receptor gamma (Homo sapiens) + Nuclear receptor corepressor 2 (Homo sapiens), sequence (P37231 whole entry, looked up, the tested form may be a part): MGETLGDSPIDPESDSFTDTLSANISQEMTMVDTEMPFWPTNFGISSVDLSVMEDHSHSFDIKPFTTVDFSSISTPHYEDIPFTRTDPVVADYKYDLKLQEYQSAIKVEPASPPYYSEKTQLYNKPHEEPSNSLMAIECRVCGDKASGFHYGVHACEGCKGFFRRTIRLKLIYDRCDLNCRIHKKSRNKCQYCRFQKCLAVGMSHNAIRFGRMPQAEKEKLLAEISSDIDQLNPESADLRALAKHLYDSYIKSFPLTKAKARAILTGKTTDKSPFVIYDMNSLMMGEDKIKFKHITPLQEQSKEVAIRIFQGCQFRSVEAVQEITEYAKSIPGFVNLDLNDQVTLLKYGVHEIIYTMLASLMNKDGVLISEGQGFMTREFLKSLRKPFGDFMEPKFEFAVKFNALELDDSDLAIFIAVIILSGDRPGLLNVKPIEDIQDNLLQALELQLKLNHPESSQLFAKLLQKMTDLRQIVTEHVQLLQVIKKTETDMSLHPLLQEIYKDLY
Peroxisome proliferator-activated receptor gamma (Homo sapiens) + Nuclear receptor corepressor 2 (Homo sapiens), sequence (Q9Y618 whole entry, looked up, the tested form may be a part): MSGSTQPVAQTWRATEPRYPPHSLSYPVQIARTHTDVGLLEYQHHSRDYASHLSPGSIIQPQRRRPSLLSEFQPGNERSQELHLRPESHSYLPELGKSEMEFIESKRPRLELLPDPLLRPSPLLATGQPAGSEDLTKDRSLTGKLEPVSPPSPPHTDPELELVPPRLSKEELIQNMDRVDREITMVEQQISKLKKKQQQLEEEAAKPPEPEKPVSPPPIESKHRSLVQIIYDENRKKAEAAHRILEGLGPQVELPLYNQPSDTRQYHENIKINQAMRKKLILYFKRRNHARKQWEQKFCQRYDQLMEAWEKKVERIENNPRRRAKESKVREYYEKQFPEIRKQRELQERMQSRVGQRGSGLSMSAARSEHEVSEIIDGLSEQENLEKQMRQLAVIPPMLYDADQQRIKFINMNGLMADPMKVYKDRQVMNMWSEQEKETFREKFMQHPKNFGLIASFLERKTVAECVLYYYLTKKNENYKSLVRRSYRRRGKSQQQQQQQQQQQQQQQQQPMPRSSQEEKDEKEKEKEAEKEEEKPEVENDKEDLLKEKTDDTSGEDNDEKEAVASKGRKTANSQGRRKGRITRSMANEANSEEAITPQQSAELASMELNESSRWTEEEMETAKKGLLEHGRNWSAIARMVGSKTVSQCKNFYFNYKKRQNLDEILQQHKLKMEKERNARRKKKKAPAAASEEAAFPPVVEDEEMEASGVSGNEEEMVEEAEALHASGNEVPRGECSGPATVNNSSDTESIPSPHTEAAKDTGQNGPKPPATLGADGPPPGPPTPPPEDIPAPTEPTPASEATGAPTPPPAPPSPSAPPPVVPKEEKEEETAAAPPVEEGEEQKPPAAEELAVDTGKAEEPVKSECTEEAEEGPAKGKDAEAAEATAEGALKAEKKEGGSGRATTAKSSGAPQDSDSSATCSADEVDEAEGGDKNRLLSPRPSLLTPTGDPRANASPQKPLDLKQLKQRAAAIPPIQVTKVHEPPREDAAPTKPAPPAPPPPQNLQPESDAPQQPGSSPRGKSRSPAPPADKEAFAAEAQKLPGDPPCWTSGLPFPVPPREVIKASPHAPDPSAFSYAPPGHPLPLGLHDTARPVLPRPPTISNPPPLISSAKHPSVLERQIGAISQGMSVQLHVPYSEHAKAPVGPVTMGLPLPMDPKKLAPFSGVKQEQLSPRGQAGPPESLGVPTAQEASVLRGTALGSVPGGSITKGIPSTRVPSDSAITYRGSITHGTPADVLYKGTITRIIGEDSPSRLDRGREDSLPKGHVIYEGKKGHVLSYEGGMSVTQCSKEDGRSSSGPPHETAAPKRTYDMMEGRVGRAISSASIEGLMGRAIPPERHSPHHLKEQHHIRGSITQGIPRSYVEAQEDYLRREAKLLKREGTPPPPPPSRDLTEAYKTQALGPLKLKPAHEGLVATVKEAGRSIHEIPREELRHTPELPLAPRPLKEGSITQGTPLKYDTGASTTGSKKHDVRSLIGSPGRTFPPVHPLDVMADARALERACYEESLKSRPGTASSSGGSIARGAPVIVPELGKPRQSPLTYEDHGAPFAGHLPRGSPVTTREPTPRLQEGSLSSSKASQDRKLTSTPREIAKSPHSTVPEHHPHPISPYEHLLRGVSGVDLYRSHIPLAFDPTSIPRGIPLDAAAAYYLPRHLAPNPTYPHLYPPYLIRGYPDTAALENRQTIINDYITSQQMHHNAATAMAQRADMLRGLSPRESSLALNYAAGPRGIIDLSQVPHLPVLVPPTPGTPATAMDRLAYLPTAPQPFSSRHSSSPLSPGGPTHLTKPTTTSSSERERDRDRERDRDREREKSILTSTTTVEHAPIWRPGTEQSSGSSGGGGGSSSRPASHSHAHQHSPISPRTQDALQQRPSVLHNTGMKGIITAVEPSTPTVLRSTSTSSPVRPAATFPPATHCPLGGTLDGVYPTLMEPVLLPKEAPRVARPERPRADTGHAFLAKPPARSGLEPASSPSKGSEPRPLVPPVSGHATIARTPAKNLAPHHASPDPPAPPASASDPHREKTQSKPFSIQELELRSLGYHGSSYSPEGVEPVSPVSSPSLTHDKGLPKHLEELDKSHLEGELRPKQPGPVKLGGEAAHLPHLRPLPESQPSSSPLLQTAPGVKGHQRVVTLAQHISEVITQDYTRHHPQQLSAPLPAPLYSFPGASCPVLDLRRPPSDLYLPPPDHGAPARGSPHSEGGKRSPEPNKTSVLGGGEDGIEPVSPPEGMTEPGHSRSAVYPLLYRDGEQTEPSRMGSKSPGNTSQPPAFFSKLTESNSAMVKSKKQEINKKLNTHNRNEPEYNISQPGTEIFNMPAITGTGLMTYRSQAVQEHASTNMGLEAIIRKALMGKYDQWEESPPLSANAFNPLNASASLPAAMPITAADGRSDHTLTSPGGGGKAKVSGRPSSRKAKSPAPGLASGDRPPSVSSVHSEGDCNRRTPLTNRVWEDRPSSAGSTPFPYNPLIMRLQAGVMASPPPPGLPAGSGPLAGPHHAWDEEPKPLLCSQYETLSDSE

[17] = target: Nuclear receptor coactivator 3 (Homo sapiens) (UniProt Q9Y6Q9); assay: NCOA3 GAL4-fusion reporter inhibition – cell-based, luminescence, quadruplicate, confirmation (AID 588792;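 active = mean inhibition over 43.08%, the solvent-only control mean plus 3 SD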;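 note: 0% = DMSO treated cells and 100% = gossypol at 36 µM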); conditions: HEK293 GAL4-SRC3 luciferase reporter, at 3.6 µM, hits give high values
[18] = tested on: transactivating tegument protein VP16 (Human herpesvirus 1), Gal4-VP16 luciferase reporter; assay: repression of VP16-driven luciferase reporter – cell-based, luminescence, high throughput, counter-screen for SRC3 inhibitor project (AID 588794; in the data active = inhibition above about 30%); conditions: mammalian cells, at 3.6 µM, hits give high values

For `Oc1ccc(CNc2ccccc2O)cc1`, the inhibition [1] was 21.7%, the inhibition [2] was 29% and the inhibition [3] was 37.2% (active).

For `CCOc1cc(/C=C(\C#N)c2nc(-c3cccs3)c(NC(C)=O)s2)ccc1O`, the activation [4] was 31.9% (active) and the activation [5] was 25.4% (active).

In the case of `Cc1nn(-c2ccccc2)c(C)c1NC(=O)CCl`, the inhibition [1] is reported as 83.7% (active), the inhibition [6] is reported as 28.1% (active) and the inhibition [7] is reported as 35.5%. For the same compound, the inhibition [8] was 61.1% (active) and the inhibition [9] was -83.9%.

With `Cc1ccc(N(Cc2cc(=O)[nH]c3ccccc23)C(=O)CCl)cc1` the inhibition [1] was 90% (active), the inhibition [10] was 33.7% and the inhibition [11] was 51.6% (active).

In the case of `CSc1nnc(SCc2nc3sc(C(=O)O)c(C)c3c(=O)[nH]2)s1`, the inhibition [12] is reported as 55.8% (active), the inhibition [13] is reported as 5.58% and the inhibition [14] is reported as 43.4% (active).

With `CC(CO)(CO)NC(=O)c1ccc(=O)[nH]n1` the activation [4] was -0.33% and the activation [5] was 0.63%.

For `CC1=CC2=NC(=O)/C(=C/c3coc4ccccc4c3=O)C(=N)N2O1`, the activation [4] was 40% (active) and the activation [5] was 36.5% (active).

With `N#Cc1c(N)nc2c3c(sc(=N)c2c1N)NC(=O)CC3c1ccccc1Cl` (configuration not stated) the activation (reported as inhibition) [15] was -9.26% and the inhibition [16] was -7.41%.

With `CC1(C)CC[C@@]2(C(=O)O)C(C1)C1=CCC3[C@@]4(C)CC[C@H](O)C(C)(C)C4CC[C@@]3(C)[C@]1(C)C[C@H]2O` (some centres not stated) the activation [4] was 67.3% (active) and the activation [5] was 1.34%.

With `CCN(CCCNC(=O)c1ccc2c(c1)NC(=O)CN2C)c1cccc(C)c1` the inhibition [1] was 36.3% (active), the inhibition [17] was 10.3% and the inhibition [18] was 1.36%.

In the case of `Cc1cccc(NC(=O)c2sc3nc(N4CCOCC4)c4c(c3c2N)CCCC4)c1`, the activation (reported as inhibition) [15] is reported as -1.32% and the inhibition [16] is reported as -0.47%.

`C/C(=N\NS(=O)(=O)c1ccc(Cl)cc1)c1ccc(NC(=O)c2ccco2)cc1` gave an activation [4] of 17.6% and an activation [5] of 11.1%.

In the case of `O=C(NNC(=S)NC(=O)c1cn(-c2ccccc2)nc1-c1ccccc1)c1ccncc1`, the activation [4] is reported as 4.81% and the activation [5] is reported as 9.53%.

`CN(Cc1ccccc1)Cc1ccccc1F` gave an activation (reported as inhibition) [15] of -2.78% and an inhibition [16] of -3.03%.

Compound `CC(C)c1ccc(C2C(C(=O)c3ccco3)=C(O)C(=O)N2CC2CCCO2)cc1` (configuration not stated) has an activation (reported as inhibition) [15] of -0.08% and an inhibition [16] of 1.84%.
